From PubChem BioAssay (NCATS) come the findings set out here.

In assay [1] the target is Voltage-gated inwardly rectifying potassium channel KCNH2 (Homo sapiens) (UniProt Q12809). Description: qHTS Assay for Small Molecule Inhibitors of the Human hERG Channel Activity (AID 588834).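 Also: top concentration of the series differs between compounds; % is scaled to controls: 0 for no effect and ±100 for the full control effect; lower thallium flux fluorescence means stronger hERG block; nearly all actives have a fitted effect of over 50% in size.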 The method, boiled down: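 Concentration-response qHTS measuring drop in thallium-sensitive dye signal. U2OS cells carrying BacMam hERG; compound exposure ~10 min, then stimulation buffer and 2 min read at 1 sec intervals.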
(qHTS replaces the single test concentration by a dilution series.)

In assay [2] the target is Peroxisome proliferator-activated receptor gamma (Homo sapiens) (UniProt P37231). Description: qHTS assay for small molecule antagonists of peroxisome proliferator-activated receptor gamma signaling (AID 588537; active = well fitted inhibition curve with a large enough effect in the signal ratio, with a control signal flat, not every such curve was filed as active; the % refers to the signal ratio; also: potency is read from the fitted curve at half-maximal effect). The method, boiled down: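 PPARγ-UAS-bla HEK293 cells (3000/well) in 1% charcoal/dextran-stripped FBS are treated with compound, then stimulated with 50 nM rosiglitazone for 16 h at 37 °C. Read-out is CCF4 β-lactamase fluorescence after 2 h at RT. IC50 comes from Hill fits normalised to rosiglitazone and DMSO.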

Assay [3] addresses Thyroid hormone receptor beta (Homo sapiens) (UniProt P10828). As to the kind of experiment: qHTS assay for small molecule antagonists of thyroid hormone receptor beta signaling (AID 588547; active = well fitted inhibition curve with a large enough effect in the signal ratio, with a control signal flat, not every such curve was filed as active; the % refers to the signal ratio;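 also: cells stimulated with 0.4 nM T3 agonist during compound exposure; series mostly up to about 77 µM; % is scaled to controls: 0 for no effect and ±100 for the full control effect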). The following applies: TR-UAS-bla HEK293, beta-lactamase ratio, antagonist mode, 18 h. An outline of the steps:
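TR-UAS-bla GripTite HEK293 cells in 2% charcoal/dextran FBS medium; compounds 0.59 nM to 92 uM with T3 at 0.4nM final, 18 h at 37 C. Beta-lactamase read by CCF4 fluorescence (460/530 nm); Hill fits gave IC50 and efficacy.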

Assay [4] concerns the target Luciferin 4-monooxygenase (Photinus pyralis) (UniProt P08659). As to the kind of experiment: Biochemical firefly luciferase enzyme assay for NPC (AID 624030). Also: nearly all actives have a fitted effect of over 70% in size. Also: potency is read from the fitted curve at half-maximal effect. An outline of the steps: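 Purified P. pyralis luciferase at 10 nM in 50 mM Tris Acetate (final), luminescence read within 5 minutes of enzyme addition to compounds. Activity normalised to PTC124 versus DMSO; concentration-response curves classed by r2, magnitude and activity.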

The nature of assay [5]: S16 Schwann cell viability assay (CellTiter-Glo assay) (AID 624031).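 Also: native untransfected S16 rat Schwann cells; series mostly up to about 58 µM; plate controls were DMSO-treated cells for no effect and cell-free wells for full effect; nearly all actives have a fitted effect of over 70% in size.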 The method, boiled down: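 Parental S16 cells, 24 h compound, 37 °C. ATP-luminescence viability; DMSO = 0% activity, empty wells as reference; curves classified by fit quality and efficacy.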
Background: ATP-based viability assays read luminescence as a measure of living cells.

The nature of assay [6]: S16 Schwann cell PMP22 intronic element firefly luciferase assay (AID 624032).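 Also: series mostly up to about 58 µM; plate controls were DMSO for no effect and PTC124 positive control mean for full effect; nearly all actives have a fitted effect of over 30% in size.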 An outline of the steps: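 Rat S16 Schwann cells stably carrying firefly luciferase driven by a PMP22 intronic element, in 10% FBS, treated 24 h at 37 C. ONE-Glo luminescence normalized to PTC124 control and DMSO (0%); curves classed by r2, magnitude and activity.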
In assay [7] the target is Glutaminase kidney isoform, mitochondrial (Homo sapiens) (UniProt O94925). Description: qHTS for Inhibitors of Glutaminase (GLS): LOPAC Validation (AID 624146). Also: nearly all actives have a fitted effect of over 60% in size. Also: potency is read from the fitted curve at half-maximal effect. The method, boiled down:
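Enzyme dispensed in phosphate buffer (45 mM, pH 8.2, 0.02% Tween-20), compounds pinned in, then 1 mM L-glutamine solution and the glutamate oxidase–HRP–Amplex Red mix added; fluorescence read immediately and again after 30 min at room temperature.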

Assay [8] is described as follows: qHTS of Trypanosoma Brucei Inhibitors: LOPAC Validation (AID 624147). Also: 0% is about no effect. The method, boiled down: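 Readout: single end-point luminescence (Kinase-Glo Plus, 10 min). Reaction conditions were TbPYK/substrate plus 130 uM ADP, 45 min at RT, pH 7.2 TEA buffer. No-enzyme wells served as controls, and data were normalized before concentration-response fitting.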
Assay [9] has as its target Vitamin D3 receptor (Homo sapiens) (UniProt P11473). Description: qHTS assay for small molecule agonists of vitamin D receptor signaling (AID 588543; calls by dose curve;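 also: 0% = DMSO basal and 100% = reference agonist control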). The method, boiled down: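 β-lactamase reporter, VDR-UAS-bla HEK293T, agonist mode. Cells plated 5 h at 37 °C, compound titration 16 h at 37 °C, CCF4 dye 2 h RT, ratio 460/530 nm. Hill fit → EC50, efficacy vs 50 nM 1α,25-(OH)2D3.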

Assay [10] has as its target Peroxisome proliferator-activated receptor gamma (Homo sapiens) (UniProt P37231). As to the kind of experiment: qHTS assay for small molecule agonists of peroxisome proliferator-activated receptor gamma signaling (AID 588536; active = well fitted curve in the direction sought with a large enough effect in the signal ratio, with a control signal flat, not every such curve was filed as active; the % refers to the signal ratio;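 also: 0% = DMSO basal wells and 100% = rosiglitazone at 2 µM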). An outline of the steps:
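Ratiometric blue/green fluorescence (405 nm excitation; 460 and 530 nm emission) from CCF4-loaded HEK293 reporter cells serves as signal. Exposure to test compounds lasts 16 h at 37 C in medium containing 1% charcoal/dextran-treated serum.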

A short description of assay [11]: qHTS assay for small molecule antagonists of retinoid X receptor alpha signaling (AID 588546; active = well fitted inhibition curve with a large enough effect in the signal ratio, with a control signal flat, not every such curve was filed as active; the % refers to the signal ratio; also: potency is read from the fitted curve at half-maximal effect;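 as to max response: cells stimulated with 9-cis-retinoic acid as agonist; % is scaled to controls: 0 for no effect and ±100 for the full control effect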). The following applies: HEK293T RXRa-UAS-bla, beta-lactamase ratio, antagonist mode; measured here: W530 green channel, cytotoxicity proxy. The method, boiled down:
(§1)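 Beta-lactamase reporter inhibition, read as CCF4 fluorescence ratio (ex 405, em 460/530 nm) after 2 h at RT. HEK293T UAS-bla cells, 2500/well, were stimulated with 9-cis-RA at 500 or 100 nM final alongside test compound for 18 h at 37 C.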

Assay [12] addresses Retinoic acid receptor RXR-alpha (Homo sapiens) (UniProt P19793). The assay is described as above. Particulars: HEK293T RXRa-UAS-bla, beta-lactamase ratio, antagonist mode. An outline of the steps: as §1
Assay [13] in a line: qHTS assay for small molecule antagonists of peroxisome proliferator-activated receptor delta signaling (AID 588535; active = well fitted inhibition curve with a large enough effect in the signal ratio, with a control signal flat, not every such curve was filed as active; the % refers to the signal ratio;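 as to max response: cells co-treated with a PPAR-delta agonist as stimulator during compound exposure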). The following applies: HEK293T PPARd-UAS-bla, beta-lactamase FRET ratio, 18 h; 460 nm channel. The method, boiled down: (§2)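 Antagonist-mode beta-lactamase reporter (GeneBLAzer PPAR-delta-UAS-bla) in HEK293T cells, 2% charcoal/dextran FBS, 4000 cells/well. Compound titrations, 18 h at 37 C; CCF4 ratio read, IC50 and efficacy from Hill fits.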

Assay [14] deals with Peroxisome proliferator-activated receptor delta (Homo sapiens) (UniProt Q03181). The description is as above. The method, boiled down: as §2
Assay [15] addresses Vitamin D3 receptor (Homo sapiens) (UniProt P11473). Description: qHTS assay for small molecule antagonists of vitamin D receptor signaling (AID 588541; calls by dose curve;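 also: receptor activated by calcitriol during compound treatment; series mostly up to about 77 µM; % is scaled to controls: 0 for no effect and ±100 for the full control effect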). The method, boiled down:
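VDR-UAS-bla HEK293T cells in 2% charcoal-stripped FBS were stimulated with 1-alpha,25-dihydroxyvitamin D3 (3 nM final) plus compound for 16 h at 37 C. The beta-lactamase CCF4 readout was normalized to 50 nM agonist and DMSO, and Hill fits gave IC50.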

The nature of assay [16]: qHTS assay for small molecule agonists of retinoid X receptor alpha signaling (AID 588544; calls by dose curve;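 as to activation: 0% = DMSO basal wells and 100% = reference agonist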). Particulars: HEK293T RXRa-UAS-bla, beta-lactamase reporter, 18 h; 530 nm emission.
The target in assay [17] is Retinoic acid receptor RXR-alpha (Homo sapiens) (UniProt P19793). The assay is described as above.
The target of assay [18] is Glucocorticoid receptor (Homo sapiens) (UniProt P04150). As to the kind of experiment: qHTS assay for small molecule agonists of glucocorticoid receptor signaling (AID 588532; active = well fitted curve in the direction sought with a large enough effect in the signal ratio, with a control signal flat; the % refers to the signal ratio;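 also: 100% = dexamethasone at 0.1 µM and 0% = DMSO only wells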). Particulars: HeLa MMTV-bla, beta-lactamase ratio, agonist, 18 h; stronger effect = higher value; percent of dexamethasone control, DMSO zero. The method, boiled down:
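Cells were plated and rested 3-5 h at 37 C, compounds were added in titration and incubated 18 h, then CCF4 substrate was loaded for 2 h at RT before reading blue/green fluorescence. EC50 came from Hill-equation fitting.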

The nature of assay [19]: S16 Schwann cell PMP22 intronic element beta-lactamase assay (AID 624044; calls by dose curve; also: nearly all actives have a fitted effect of over 15% in size; also: potency is read from the fitted curve at half-maximal effect). The method, boiled down:
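Rat S16 Schwann cells with beta-Lac driven by a PMP22 intronic element, compound-treated 24 h at 37 °C. LiveBLAzer FRET B/G read: 460 nm normalized to potassium clavulanate vs DMSO; 535 nm FRET as viability; concentration-effect curves classified.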

Values joined by “and” are separate entries in the source; they are usually repeats but may differ in a detail not shown here. Identical values can stand only once. Results filed as inconclusive are left out. Active and inactive are the calls of the source. Unless noted, calls follow the shape of the dose curve; as a rule, active = well fitted curve in the direction sought with a large enough effect; inconclusive = small, poorly fitted or top-dose-only effect, or another doubt; inactive = no such curve, though single readings can be large; an effect the other way counts as inactive or inconclusive.

Glucocorticoid receptor (Homo sapiens), sequence (P04150 whole entry, looked up): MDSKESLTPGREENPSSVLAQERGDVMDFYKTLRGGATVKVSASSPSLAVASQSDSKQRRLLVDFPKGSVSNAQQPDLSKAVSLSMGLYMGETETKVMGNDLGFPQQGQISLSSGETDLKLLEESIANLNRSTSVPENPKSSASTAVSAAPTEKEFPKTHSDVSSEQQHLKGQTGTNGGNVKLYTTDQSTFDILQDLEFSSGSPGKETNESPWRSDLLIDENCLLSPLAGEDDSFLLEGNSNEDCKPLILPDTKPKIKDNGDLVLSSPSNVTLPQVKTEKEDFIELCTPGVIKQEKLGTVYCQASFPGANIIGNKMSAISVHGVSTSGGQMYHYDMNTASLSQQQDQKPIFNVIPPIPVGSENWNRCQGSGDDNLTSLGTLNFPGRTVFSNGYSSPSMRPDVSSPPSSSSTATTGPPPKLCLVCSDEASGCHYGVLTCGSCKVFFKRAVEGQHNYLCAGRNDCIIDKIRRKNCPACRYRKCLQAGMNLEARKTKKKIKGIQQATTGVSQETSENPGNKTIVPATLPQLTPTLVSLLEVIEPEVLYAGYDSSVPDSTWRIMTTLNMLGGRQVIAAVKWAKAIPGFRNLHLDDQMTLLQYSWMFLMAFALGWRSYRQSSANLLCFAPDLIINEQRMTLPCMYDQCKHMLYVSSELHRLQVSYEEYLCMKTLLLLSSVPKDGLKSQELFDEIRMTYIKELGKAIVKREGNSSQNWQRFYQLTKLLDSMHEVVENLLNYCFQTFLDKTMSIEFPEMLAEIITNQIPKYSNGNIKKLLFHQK
Thyroid hormone receptor beta (Homo sapiens), sequence (P10828 whole entry, looked up): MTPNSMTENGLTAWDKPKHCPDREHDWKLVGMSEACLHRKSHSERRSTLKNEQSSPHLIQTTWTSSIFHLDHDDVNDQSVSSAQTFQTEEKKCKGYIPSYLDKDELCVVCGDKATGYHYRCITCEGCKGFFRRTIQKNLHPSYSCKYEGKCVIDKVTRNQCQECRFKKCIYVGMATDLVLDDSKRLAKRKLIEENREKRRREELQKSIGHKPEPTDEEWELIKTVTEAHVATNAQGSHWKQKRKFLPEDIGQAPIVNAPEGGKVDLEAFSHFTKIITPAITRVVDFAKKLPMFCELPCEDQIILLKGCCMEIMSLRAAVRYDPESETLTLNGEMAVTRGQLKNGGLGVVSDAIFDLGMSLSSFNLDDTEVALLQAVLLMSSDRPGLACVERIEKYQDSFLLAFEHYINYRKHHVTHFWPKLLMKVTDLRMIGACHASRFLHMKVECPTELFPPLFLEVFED
Peroxisome proliferator-activated receptor delta (Homo sapiens), sequence (Q03181 whole entry, looked up): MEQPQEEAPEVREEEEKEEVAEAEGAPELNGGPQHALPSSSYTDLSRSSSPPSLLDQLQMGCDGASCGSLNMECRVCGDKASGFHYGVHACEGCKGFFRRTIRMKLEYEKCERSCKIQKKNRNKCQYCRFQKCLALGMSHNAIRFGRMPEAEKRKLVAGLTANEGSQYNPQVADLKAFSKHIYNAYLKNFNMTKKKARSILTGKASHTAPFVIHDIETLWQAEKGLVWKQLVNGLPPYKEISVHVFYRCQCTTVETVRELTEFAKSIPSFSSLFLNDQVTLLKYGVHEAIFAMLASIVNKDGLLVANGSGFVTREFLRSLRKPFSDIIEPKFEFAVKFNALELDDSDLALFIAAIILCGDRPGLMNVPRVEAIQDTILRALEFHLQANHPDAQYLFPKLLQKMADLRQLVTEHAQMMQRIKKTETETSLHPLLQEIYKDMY
Peroxisome proliferator-activated receptor gamma (Homo sapiens), sequence (P37231 whole entry, looked up): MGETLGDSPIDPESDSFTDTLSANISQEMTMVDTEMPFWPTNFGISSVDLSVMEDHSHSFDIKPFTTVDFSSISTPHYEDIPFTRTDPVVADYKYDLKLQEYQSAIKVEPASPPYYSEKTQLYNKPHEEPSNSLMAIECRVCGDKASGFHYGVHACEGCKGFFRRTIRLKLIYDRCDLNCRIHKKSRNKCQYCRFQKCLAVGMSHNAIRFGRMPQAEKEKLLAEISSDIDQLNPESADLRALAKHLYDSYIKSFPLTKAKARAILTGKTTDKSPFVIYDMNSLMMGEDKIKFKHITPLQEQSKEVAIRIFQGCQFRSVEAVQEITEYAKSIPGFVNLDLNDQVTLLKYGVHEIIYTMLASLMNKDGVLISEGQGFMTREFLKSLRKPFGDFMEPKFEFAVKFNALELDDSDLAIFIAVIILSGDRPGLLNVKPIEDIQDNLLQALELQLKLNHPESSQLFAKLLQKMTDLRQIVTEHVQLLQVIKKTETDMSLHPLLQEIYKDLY
Vitamin D3 receptor (Homo sapiens), sequence (P11473 whole entry, looked up): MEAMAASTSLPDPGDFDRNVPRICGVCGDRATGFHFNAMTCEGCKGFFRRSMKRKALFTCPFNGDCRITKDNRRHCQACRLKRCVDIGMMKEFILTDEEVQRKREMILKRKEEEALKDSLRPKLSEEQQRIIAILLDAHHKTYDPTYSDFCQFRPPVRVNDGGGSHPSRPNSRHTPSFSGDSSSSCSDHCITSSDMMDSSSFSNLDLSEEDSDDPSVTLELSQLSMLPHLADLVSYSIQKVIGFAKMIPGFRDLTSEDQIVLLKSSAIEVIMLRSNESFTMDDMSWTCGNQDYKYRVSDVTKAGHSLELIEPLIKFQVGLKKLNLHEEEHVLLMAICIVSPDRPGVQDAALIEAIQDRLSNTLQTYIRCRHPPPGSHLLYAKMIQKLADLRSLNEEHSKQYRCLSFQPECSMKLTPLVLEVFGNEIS
Voltage-gated inwardly rectifying potassium channel KCNH2 (Homo sapiens), sequence (Q12809 whole entry, looked up): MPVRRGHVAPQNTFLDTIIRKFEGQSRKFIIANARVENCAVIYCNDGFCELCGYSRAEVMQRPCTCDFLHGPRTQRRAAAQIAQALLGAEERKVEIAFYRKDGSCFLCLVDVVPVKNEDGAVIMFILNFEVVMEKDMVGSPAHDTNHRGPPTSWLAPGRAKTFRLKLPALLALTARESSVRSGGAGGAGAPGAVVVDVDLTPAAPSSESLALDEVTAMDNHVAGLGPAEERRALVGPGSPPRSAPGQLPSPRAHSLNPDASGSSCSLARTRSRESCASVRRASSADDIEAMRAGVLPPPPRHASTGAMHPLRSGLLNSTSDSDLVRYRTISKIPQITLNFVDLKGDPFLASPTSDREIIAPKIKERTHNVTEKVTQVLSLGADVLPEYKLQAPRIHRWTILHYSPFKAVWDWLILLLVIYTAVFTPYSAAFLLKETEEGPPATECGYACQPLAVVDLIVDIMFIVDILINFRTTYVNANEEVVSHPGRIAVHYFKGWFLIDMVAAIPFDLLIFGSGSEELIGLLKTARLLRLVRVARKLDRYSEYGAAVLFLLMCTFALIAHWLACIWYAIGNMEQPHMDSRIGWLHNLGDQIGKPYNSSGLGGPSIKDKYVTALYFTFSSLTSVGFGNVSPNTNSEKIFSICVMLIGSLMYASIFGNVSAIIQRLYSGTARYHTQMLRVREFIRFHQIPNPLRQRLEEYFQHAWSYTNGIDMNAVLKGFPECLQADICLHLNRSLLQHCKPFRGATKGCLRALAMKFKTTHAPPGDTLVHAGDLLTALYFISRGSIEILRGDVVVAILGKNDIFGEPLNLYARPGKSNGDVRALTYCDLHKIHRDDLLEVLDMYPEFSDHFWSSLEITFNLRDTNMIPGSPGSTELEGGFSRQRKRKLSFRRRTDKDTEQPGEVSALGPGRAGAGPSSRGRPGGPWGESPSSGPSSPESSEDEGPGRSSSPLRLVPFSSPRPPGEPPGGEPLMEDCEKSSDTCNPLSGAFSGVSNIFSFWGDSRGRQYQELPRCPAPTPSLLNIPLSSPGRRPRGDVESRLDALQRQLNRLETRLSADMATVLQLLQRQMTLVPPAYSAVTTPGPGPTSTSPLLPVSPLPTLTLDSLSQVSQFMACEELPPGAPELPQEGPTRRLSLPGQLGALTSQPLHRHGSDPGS
Retinoic acid receptor RXR-alpha (Homo sapiens), sequence (P19793 whole entry, looked up): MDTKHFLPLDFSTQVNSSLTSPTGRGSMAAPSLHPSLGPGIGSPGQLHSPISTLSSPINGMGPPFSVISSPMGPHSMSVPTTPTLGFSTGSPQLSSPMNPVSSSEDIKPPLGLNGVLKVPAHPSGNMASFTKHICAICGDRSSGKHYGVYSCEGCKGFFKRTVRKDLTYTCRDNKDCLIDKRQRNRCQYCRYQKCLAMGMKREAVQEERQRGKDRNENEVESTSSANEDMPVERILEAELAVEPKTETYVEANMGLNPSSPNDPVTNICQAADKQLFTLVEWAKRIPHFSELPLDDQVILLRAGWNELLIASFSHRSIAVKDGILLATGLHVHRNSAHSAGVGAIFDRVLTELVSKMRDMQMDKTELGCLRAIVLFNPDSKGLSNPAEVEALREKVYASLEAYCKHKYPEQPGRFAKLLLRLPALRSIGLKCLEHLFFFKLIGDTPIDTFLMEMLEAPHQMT
Luciferin 4-monooxygenase (Photinus pyralis), sequence (P08659 whole entry, looked up): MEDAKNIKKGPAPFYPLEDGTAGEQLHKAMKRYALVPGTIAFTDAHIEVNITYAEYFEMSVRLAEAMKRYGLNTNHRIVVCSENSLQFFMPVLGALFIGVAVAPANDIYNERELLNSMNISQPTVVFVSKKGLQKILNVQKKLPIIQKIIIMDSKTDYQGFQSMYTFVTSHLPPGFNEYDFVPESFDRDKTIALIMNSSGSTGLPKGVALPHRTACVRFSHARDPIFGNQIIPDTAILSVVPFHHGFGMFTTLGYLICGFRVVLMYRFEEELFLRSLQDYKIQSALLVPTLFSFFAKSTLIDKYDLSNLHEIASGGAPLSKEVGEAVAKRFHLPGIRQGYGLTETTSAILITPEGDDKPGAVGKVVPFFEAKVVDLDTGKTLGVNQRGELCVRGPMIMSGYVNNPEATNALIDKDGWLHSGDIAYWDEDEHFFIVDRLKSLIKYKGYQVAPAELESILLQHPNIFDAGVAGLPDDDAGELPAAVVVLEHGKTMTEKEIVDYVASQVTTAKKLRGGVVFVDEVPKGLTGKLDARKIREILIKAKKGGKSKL

With `CC1(C)O[C@H]2CC(=O)OC[C@]23[C@H]2CC[C@@]4(C)[C@H](c5ccoc5)OC(=O)[C@H]5O[C@]54[C@]2(C)C(=O)C[C@@H]13`, the Potency result in assay [1] is “inactive”.

For `C[C@@H]1CC(=O)NN=C1c1ccc(NN=C(C#N)C#N)cc1`, the Potency result in [1] is “inactive”.

In the case of `CN(Cc1cnc2nc(N)nc(N)c2n1)c1ccc(C(=O)N[C@@H](CCC(=O)O)C(=O)O)cc1`, the Potency in assay [2] is 0.447 µM (active). Besides, the activity change % (negative = inhibition) in [3] is -21.4% (inactive). For the same compound, the Potency result in [1], in assay [4], in assay [5], in assay [6], in assay [7] and in [8] was “inactive” throughout.

As for `COc1cc2c(c(OC)c1OC)-c1ccc(OC)c(=O)cc1[C@@H](NC(C)=O)CC2`, the call in assay [9] was inactive. The Potency entry in [1], in assay [4], in assay [5], in assay [7] and in assay [8] was “inactive” each time.

On to `Nc1c2c(nc3ccccc13)CCCC2`, for which the call in assay [10] was inactive. Besides, the max response in assay [11] was 12.8%; in assay [12] it was -6.99% (inactive). In addition, in assay [3], the activity change % (negative = inhibition) is -14.9% (inactive). Also, the Potency entry in assay [4], in assay [5], in [7] and in assay [8] was “inactive” throughout.

`C[C@](N)(Cc1ccc(O)c(O)c1)C(=O)O`: the max response in [13] is -4.18%; in assay [16] it was -1.09%; in assay [11], -16.7%; in assay [12], -26.4% (inactive). Moreover, the call in [14], in assay [10], in assay [15], in assay [9] and in [17] was inactive. Also, the Potency result in [2], in assay [1], in assay [4], in [5], in assay [6] and in assay [7] was “inactive” each time. The activity change % (negative = inhibition) in assay [3] was 1.38% (inactive).

Regarding `Cc1cn([C@H]2C=C[C@@H](CO)O2)c(=O)[nH]c1=O`, the max response in [13] is 27.7% and 7.49%; in [16], -12.5% and -2.44% and -13%; in [11] it was -1.05% and 0.328% and -3.51%; in assay [12] it was 0.606% (inactive) and 10% (inactive) and 8.08% (inactive). Further, the compound was called inactive in assay [14], in [10], in assay [15], in assay [9] and in assay [17]. Further, the Potency result in assay [2], in assay [1], in assay [4], in [5], in assay [6] and in [7] was “inactive” each time. For the same compound, the Potency result in [8] is “inactive”. In assay [3], the activity change % (negative = inhibition) was 3.32% (inactive) and -6.39% (inactive).

As for `O=c1c(-c2ccc(O)cc2)coc2cc(O)cc(O)c12`, the activation in assay [18] was -14.7% (inactive) and -3.51% (inactive). In addition, the call in [15] and in assay [9] was inactive. For the same compound, in [11], the max response is 18.6%. In addition, the Potency was 35.5 µM (active) in [12], 9.07 µM (active) in [4] and 25.1 µM (active) in assay [19]. In addition, the activity change % (negative = inhibition) in assay [3] is -35.3% (inactive). The Potency entry in [1], in assay [5], in assay [6], in [7] and in assay [8] was “inactive” in each case.

Take `N[C@@H](Cc1c[nH]c2ccc(O)cc12)C(=O)O`: the activation in assay [18] is -7.97% (inactive). In addition, the max response in assay [13] was 3.83%; in [16], -7.77%; in assay [11], 1.87%; in [12], 3.1% (inactive). Moreover, the compound was classed as inactive in assay [14], in assay [10], in assay [15], in assay [9] and in assay [17]. The Potency result in [2], in assay [1], in [5], in assay [6], in assay [19] and in assay [8] was “inactive” each time. The activity change % (negative = inhibition) in assay [3] was -8.63% (inactive). Besides, the Potency in assay [7] is 1.12 µM (active).
